Bioassay records: PubChem BioAssay, National Center for Advancing Translational Sciences (NCATS)
Rows were chosen to be rich in hits. Some 0.44% of all compounds tested hit in one or more screens of this group.
EPAC1 antag: qHTS for Antagonist of cAMP-regulated guanine nucleotide exchange factor 3 (EPAC1): primary screen; AID 720709, 2013; Potency, µM (series often up to 115 µM), for inactives: at the top dose activity change, negative = inhibition, usual class: inhibitors; EPAC1 GEF assay, Rap1b-BODIPY-GDP exchange fluorescence; hit rate 0.14% among 360,000; Rap guanine nucleotide exchange factor 3 (Homo sapiens), O95398;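 further: plate controls were vehicle for no effect and positive control for full effect; nearly all actives have a fitted effect of over 50% in size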
EPAC1 agonist: qHTS for Agonist of cAMP-regulated guanine nucleotide exchange factor 3 (EPAC1): primary screen; Rap guanine nucleotide exchange factor 3 (Homo sapiens), O95398; Potency, µM (top dose mostly 154 µM), for inactives: top-dose activation, hits mostly activators; EPAC1 agonist qHTS, biochemical assay; response scale: 100% = response to 6.5 mM cAMP; hit rate 0.073% among 360,000; further: nearly all actives have a fitted effect of over 60% in size
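Normalized to 6.5 mM cAMP, activity reflects EPAC1-catalysed release of BODIPY-GDP from Rap1B, followed kinetically over 30 min at 480 nm excitation, 540 nm emission. Reaction contained 100 nM EPAC1, 250 nM Rap1B-BODIPY-GDP, 50 uM GDP.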
USP1-UAF1 inh: Inhibitors of USP1/UAF1: Primary Screen; Ubiquitin carboxyl-terminal hydrolase 1 (Homo sapiens), O94782; recombinant USP1/UAF1, Ub-Rhodamine cleavage fluorescence; Potency, µM (titrated, usually from 57.1 µM), for the others: at the top dose activity change, negative = inhibition, actives largely listed as inhibitors; hit rate 0.23% among 390,000; further: on the % scale 0 is the no-effect control and ±100 the full control effect; nearly all actives have a fitted effect of over 60% in size
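In this screen, compounds sit with the deubiquitinase complex (1nM) for 15 min at room temperature before Ub-Rho is added at 150nM final. Fluorescence rise is then followed for 6 reads every 60 seconds.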
EPAC2 ag: qHTS for Agonist of cAMP-regulated guanine nucleotide exchange factor 4 (EPAC2): primary screen; Rap guanine nucleotide exchange factor 4 (Homo sapiens), Q8WZA2; EPAC2 activation, biochemical qHTS; response scale: 100% = 6.5 mM cAMP response; Potency, µM (titrated, usually from 154 µM), for inactives: top-dose activation, usual class: activators; hit rate 0.079% among 360,000; further: nearly all actives have a fitted effect of over 50% in size
Target sequence (Q8WZA2 whole entry, looked up): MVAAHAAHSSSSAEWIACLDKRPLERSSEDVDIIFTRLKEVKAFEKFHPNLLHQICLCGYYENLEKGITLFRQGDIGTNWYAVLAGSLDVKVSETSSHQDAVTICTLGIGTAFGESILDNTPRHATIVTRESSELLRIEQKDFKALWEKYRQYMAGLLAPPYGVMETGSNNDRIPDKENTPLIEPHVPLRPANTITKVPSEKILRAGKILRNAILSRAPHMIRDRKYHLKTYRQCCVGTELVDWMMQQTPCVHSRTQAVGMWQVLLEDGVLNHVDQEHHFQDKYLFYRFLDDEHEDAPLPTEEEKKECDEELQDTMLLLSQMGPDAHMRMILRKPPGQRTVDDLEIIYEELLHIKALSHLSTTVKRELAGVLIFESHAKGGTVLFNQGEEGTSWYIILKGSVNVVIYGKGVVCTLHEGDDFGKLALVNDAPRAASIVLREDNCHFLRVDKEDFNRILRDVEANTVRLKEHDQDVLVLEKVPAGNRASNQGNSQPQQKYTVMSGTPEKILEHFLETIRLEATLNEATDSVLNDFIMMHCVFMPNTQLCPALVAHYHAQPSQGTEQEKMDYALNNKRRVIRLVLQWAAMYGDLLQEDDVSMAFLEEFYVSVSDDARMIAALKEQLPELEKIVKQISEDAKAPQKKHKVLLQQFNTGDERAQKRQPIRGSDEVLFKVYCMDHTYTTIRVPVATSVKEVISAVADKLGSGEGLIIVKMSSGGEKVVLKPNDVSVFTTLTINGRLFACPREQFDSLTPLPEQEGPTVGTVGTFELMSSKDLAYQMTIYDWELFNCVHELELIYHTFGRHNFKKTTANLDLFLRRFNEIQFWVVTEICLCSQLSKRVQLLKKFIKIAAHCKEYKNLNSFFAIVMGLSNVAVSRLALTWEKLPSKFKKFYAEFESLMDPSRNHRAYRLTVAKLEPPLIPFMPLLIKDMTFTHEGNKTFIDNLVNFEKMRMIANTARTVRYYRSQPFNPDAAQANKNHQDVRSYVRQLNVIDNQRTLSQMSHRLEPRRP
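Each well held 100 nM EPAC2, 250 nM RAP1B-BODIPY-GDP and 50 uM GDP. Fluorescence, read at 5-min intervals to 30 min, was referenced to a 6.5 mM cAMP positive control.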
USP2a inh: qHTS Assay for Inhibitors of Ubiquitin-specific Protease USP2a Using CHOP2 as the Reporter | USP2 core, Ub-CHOP2 coupled fluorogenic reporter, 485/531 | hit rate 0.01% among 330,000 | Ubiquitin carboxyl-terminal hydrolase 2 (Homo sapiens), O75604 | Potency, µM (titrated, usually from 38.3 µM), for inactives: at the highest dose activity change, negative = inhibition, most hits filed as inhibitors;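 further: plate controls were DMSO wells for no effect and full inhibition by NEM control for full effect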
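USP2 core (10nM final) preincubated 30min RT with compound in 20mM Tris-HCl pH 8.0, 2mM CaCl2, 2mM beta-mercaptoethanol, 0.05% CHAPS; 25nM Ub-CHOP2 plus 25nM reporter substrate added, fluorescence (Ex485/Em531) read after 60min.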
EPAC2 antag: qHTS for Antagonist of cAMP-regulated guanine nucleotide exchange factor 2 (EPAC2): primary screen | Rap guanine nucleotide exchange factor 4 (Homo sapiens), Q8WZA2 | EPAC2 GEF exchange of Rap1B-BODIPY-GDP, fluorescence | Potency, µM (top dose mostly 114 µM), without a hit: at the highest dose activity, negative = inhibition, most hits filed as inhibitors | hit rate 0.18% among 360,000 | AID 720708, 2013; further: on the % scale 0 is the no-effect control and ±100 the full control effect; nearly all actives have a fitted effect of over 45% in size
* marks the source's active call; other numbers are inactive results; u = inconclusive; x = not tested or not shown. The call rests on the fitted dose curve; in most records, active means well fitted curve in the direction sought with a large enough effect; inconclusive means small, poorly fitted or top-dose-only effect, or another doubt; inactive means no such curve, though single readings can be large; an effect the other way counts as inactive or inconclusive. Potency means the concentration at half of the fitted maximal effect.

SMILES	EPAC1 antag	EPAC1 agonist	USP1-UAF1 inh	EPAC2 ag	USP2a inh	EPAC2 antag
CCN(CC)c1ccc(N=C2C(=O)Nc3ccccc32)cc1	-24%	-12%	32µM*	-1%	-2%	2%
CCOc1ccccc1C(=O)N(Cc1ccco1)Cc1ccco1	x	x	-7%	x	x	x
Oc1ccc(NCc2cccc(OCc3ccc(F)cc3)c2)cc1	45µM*	14%	u	18%	0%	-29%
CN1CCc2c(sc3c2C(=O)NC(c2ccc(OC(=O)c4ccc(C(C)(C)C)cc4)cc2)N3)C1 (stereo not given)	x	x	32µM*	x	x	x
COc1ccc(Cl)cc1NC(=O)c1c(NCc2cccs2)sc2c1CCC(C)C2 (stereo not given)	x	x	-11%	x	x	x
O=C1C(Cl)=C(N2CCC(C(=O)O)CC2)C(=O)c2ccccc21	u	9%	25µM*	10%	2%	u
CCc1ccc(Nc2cc(C)nc3nc(Cc4ccc(Cl)cc4)nn23)cc1	x	x	-17%	x	x	x
O=C(CSc1nnc(-c2cccs2)n1Cc1ccco1)Nc1ccc2c(c1)OCO2	-6%	-8%	-14%	7.9µM*	-5%	6%
C#CCOCCOCCOCCNc1nc(N2CCN(C(=O)CCCCCCCCCCNC(=O)[C@H]([C@@H](C)CC)n3cc(CCCCCN)nn3)CC2)nc(N2CCN(C(=O)CCCCCCCCCCNC(=O)[C@H](CCCCN)n3cc(CCCC(=O)O)nn3)CC2)n1	1%	5%	-15%	-3%	10µM*	26%
C[C@@H]1CN([C@H](C)CO)S(=O)(=O)c2ccc(Br)cc2O[C@@H]1CN(C)Cc1ccc(C(=O)O)cc1	-11%	-8%	-21%	2%	x	4%
CCSc1nc2ccccc2c(=O)n1C1CCOC(C)(C)C1 (stereo not given)	-11%	3%	-25%	19%	1%	40µM*
CCCCNc1ccc2c3c(cccc13)C(=O)N(CCCC)C2=O	250%	79µM*	25µM*	100µM*	u	183%
O=C(O)c1cc(O)c2c(c1)[C@H]([C@H]1c3cc(C(=O)O)cc(O)c3C(=O)c3c(O[C@@H]4O[C@H](CO)[C@@H](O)[C@H](O)[C@H]4O)cccc31)c1cccc(OC3O[C@H](CO)[C@@H](O)[C@H](O)[C@H]3O)c1C2=O (stereo not given in full)	3.5µM*	-8%	7.1µM*	2%	u	u
O=C(COc1ccccc1C(=O)N/N=C\c1ccc(O)c(O)c1)N/N=C/c1ccc(O)c(O)c1	10µM*	-9%	-12%	-5%	0%	10%
O=C1S/C(=C\c2ccc(N3CCOCC3)o2)C(=O)N1c1ccccc1	-9%	12%	28µM*	89µM*	0%	31%
COc1ccc(C(=O)c2ccc(Cl)cc2)c2ccccc12	-10%	12%	-3%	10%	0%	u
CN1/C(=C/C=C(/C#N)C(N)=O)C(C)(C)c2ccccc21	8%	2%	-7%	10%	4%	13%
CC(NC(=O)CN1C(=O)COc2ccc(Cl)cc21)c1ccccc1 (stereo not given)	x	x	-9%	x	x	x
N#Cc1nc(-c2ccc(COc3ccc(Cl)cc3)o2)oc1N1CCC(C(N)=O)CC1	x	x	-14%	x	x	x
CCOC(=O)c1[nH]c2ccccc2c1NC(=O)c1ccccc1OCC	x	x	-16%	x	x	x
O=C(NC1CC(=O)N(c2ccc(F)cc2)C1)C1CC1 (stereo not given)	x	x	-23%	x	x	x
COCc1cc(C)nc2c1C(=O)NC(c1ccc(C)cc1)N2Cc1ccccc1 (stereo not given)	x	x	-13%	x	x	x
CCOC(=O)N1CCc2c(sc(NC(=O)c3ccc(S(=O)(=O)N4CCCC4)cc3)c2C#N)C1	-9%	-3%	-36%	5%	-1%	-1%
CC1CCCCC1NC(=O)COC(=O)c1c2c(nc3ccccc13)/C(=C\c1ccco1)CC2 (stereo not given)	35µM*	-27%	u	-16%	x	-2%
Cc1cc(C)c2c(n1)SCCN2C(=O)Nc1ccc(C(=O)Nc2cc(Cl)ccc2C)cc1	x	x	-14%	x	x	x
SMILES	EPAC1 antag	EPAC1 agonist	USP1-UAF1 inh	EPAC2 ag	USP2a inh	EPAC2 antag
CCn1c(=O)c2sccc2n2c(CCCC(=O)N3CCN(c4cc(C)ccc4C)CC3)nnc12	x	x	-19%	x	x	x
CN(C)c1ccc(/C=C2\C(=N)N3N=C(CC(=O)N4CCCC4)SC3=NC2=O)cc1Br	0%	10%	-5%	4%	2%	-12%
CC(=O)C1=C(c2cccc([N+](=O)[O-])c2)N(C(C)=O)n2c(C)nnc2S1	10%	9%	14µM*	3%	0%	23%
N=C(N)c1ccc(N=Nc2c(O)ccc3c2[nH]c2ccccc23)cc1	40µM*	u	u	u	x	50µM*
CCOc1cc(CNCCSc2nnnn2-c2ccccc2)cc(Cl)c1OC	x	x	-6%	x	x	x
CCOC(=O)/C(=C/C1=CC(=C/N(C)C)/C(=O)O1)C(C)=O	34%	25%	32µM*	26%	u	40%
C/C(C/C(C)=C1/SC(=S)NC1=O)=C1\SC(=S)NC1=O	20µM*	-3%	u	14%	2%	u
COc1cc2c3nnc(-c4ccc(F)cc4)c-3cn(Cc3ccc(C)cc3)c2cc1OC	36%	-51%	32µM*	-52%	17%	76%
CN(C)/C=N/NC(=O)c1ccccc1	-5%	-6%	-11%	8%	8%	6%
COc1ccc(/C=C2\SC(=S)N(NS(=O)(=O)c3ccc(C)cc3)C2=O)c(OC)c1	u	-1%	-24%	-18%	u	-13%
CN1/C(=C\C=C(/C#N)C(=O)Nc2ccccc2F)C(C)(C)c2ccccc21	16%	u	-15%	100µM*	7%	50%
CCOc1cc(CNc2ccc(O)cc2)cc(Cl)c1OCc1ccccc1	x	x	28µM*	x	x	x
CN1CCc2c(sc3c2C(=O)NC(c2ccccn2)N3)C1 (stereo not given)	12%	7%	32µM*	23%	19%	18%
COc1ccc(Cn2c(=O)c3oc4ccccc4c3n(Cc3ccc(F)cc3)c2=O)cc1	x	x	-9%	x	x	x
O=C1C(=C(c2ccccc2)c2ccccc2)Nc2ccccc21	-8%	9%	-17%	6.3µM*	0%	-35%
